# From the supplement of paper PMC6288085
# Counter-ions that a name gives are not always drawn. ± gives the uncertainty stated by the source.
# System: Caenorhabditis elegans N2
# Assay: food intake (mean delta OD600 / animal over 72 h) with 50 uM loxapine co-treatment (OD600 units per animal); higher = more food eaten (less suppression of loxapine-induced hyperphagia)
# Conditions: first compound 33 µM, loxapine concentration 50 µM
# Procedure: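 C. elegans N2 adults (FUDR-sterilised, day 1) in 96-well plates fed gamma-irradiated bacteria. Each library drug (MedChemExpress FDA-approved library) at 33 uM was combined with loxapine at 50 uM. Food intake was measured as bacterial clearance: the change in OD600 from day 1 to 72 h, normalised per animal (mean over 14-21 wells of about 10-12 worms). Drugs flagged for bacterial lysis or sickness were excluded by the authors.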
row,Structure (SMILES),food intake
1,CC(=O)CCCCn1c(=O)c2c(ncn2C)n(C)c1=O [pentoxifylline] + CN1CCN(C2=Nc3ccccc3Oc3ccc(Cl)cc32)CC1 [loxapine],0.0226 ± 0.002
2,CN1CCC[C@H]1c1cccnc1 [L-nicotine] + CN1CCN(C2=Nc3ccccc3Oc3ccc(Cl)cc32)CC1 [loxapine],0.0212 ± 0.0058
3,Nc1nccs1 [aminothiazole] + CN1CCN(C2=Nc3ccccc3Oc3ccc(Cl)cc32)CC1 [loxapine],0.0243 ± 0.0035
4,CC(CN1c2ccccc2Sc2ccccc21)N(C)C (stereo not drawn) [promethazine (hydrochloride)] + CN1CCN(C2=Nc3ccccc3Oc3ccc(Cl)cc32)CC1 [loxapine],0.0219 ± 0.0024
5,O=C(Nc1c(Cl)cncc1Cl)c1ccc(OC(F)F)c(OCC2CC2)c1 [roflumilast] + CN1CCN(C2=Nc3ccccc3Oc3ccc(Cl)cc32)CC1 [loxapine],0.0214 ± 0.0055
6,CC(=O)O[C@H]1Cc2ccccc2N(C(N)=O)c2ccccc21 [eslicarbazepine (acetate)] + CN1CCN(C2=Nc3ccccc3Oc3ccc(Cl)cc32)CC1 [loxapine],0.0232 ± 0.0043
7,Clc1ccc(COC(Cn2ccnc2)c2ccc(Cl)cc2Cl)c(Cl)c1 (stereo not drawn) [miconazole (nitrate)] + CN1CCN(C2=Nc3ccccc3Oc3ccc(Cl)cc32)CC1 [loxapine],0.0169 ± 0.005
8,Cc1cc(C)c2c(c1)[C@@H](N(Cc1cc(C(F)(F)F)cc(C(F)(F)F)c1)c1nnn(C)n1)CCCN2C[C@H]1CC[C@H](C(=O)O)CC1 [Evacetrapib] + CN1CCN(C2=Nc3ccccc3Oc3ccc(Cl)cc32)CC1 [loxapine],0.0229 ± 0.0033
